# Test results taken from PubChem BioAssay AID1347076 (National Center for Advancing Translational Sciences (NCATS), 2019).
# Hit rate of the full screen: of about 400,000 compounds, about 13,000 (3.2%) were called active. About 18% were inconclusive and are not listed. The call rests on the fitted dose curve; in most records, active means well fitted cell-killing curve with a large enough effect; inconclusive means small, poorly fitted or top-dose-only effect, or effect the other way; inactive means flat fitted curve, though single readings scatter. Shown is part of a subset that was picked to be rich in actives.
# Assay: qHTS assay for MDR1-selective chemotherapeutics: Primary screen using the drug-selected MDR subline cells KB-V1; further: nearly all actives have a fitted effect of over 60% in size
# Details: KB-V1 MDR cells viability, CellTiter-Glo, 72 h; series mostly up to 46.1 µM; activity change, negative = cytotoxicity: at the top concentration
# Outline: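 KB-V1, DMEM (no phenol red) + 10% FBS; cpd pin-transferred, titration series; 72 h, 37 degrees C; CellTiter-Glo, luminescence. Data normalized, curve-fit.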
# On the % scale 0 is the no-effect control and ±100 the full control effect; potency means the concentration at half of the fitted maximal effect.
SMILES,"activity change, negative = cytotoxicity",Potency
CC(Nc1ccccc1)c1cccnc1 (configuration not stated),35.2% (inactive),
CN(C)c1ccnc2sc3c(=O)n(Cc4ccccc4)cnc3c12,,8.2 µM (active)
CC(=O)NCCC(=O)Nc1cc(S(=O)(=O)N2CCOCC2)ccc1N1CCOCC1,3.79% (inactive),
O=C(COC(=O)c1ccccc1OCCOc1ccccc1)Nc1cccc(Br)c1,0% (inactive),
CCOCCCNCc1cc(Br)ccc1OCC,-3.55% (inactive),
Cc1ccc(-c2nn(CCC(=O)Nc3ccc(OC(F)(F)F)cc3)c(=O)c3ccccc23)cc1,-14.4% (inactive),
CC1CCCCN1C(=O)CCS(=O)(=O)Cc1ccccc1 (configuration not stated),27.6% (inactive),
O=C(C[C@H]1C[C@H]2c3cc(NS(=O)(=O)c4ccc(F)cc4)ccc3O[C@H]2[C@H](CO)O1)NCc1cc(F)ccc1F,5.71% (inactive),
CC[C@H]1CN2CCc3cc(OC)c(OC)cc3[C@@H]2C[C@@H]1C[C@H]1NCCc2cc(OC)c(OC)cc21,,5.17 µM (active)
COc1cc(Cl)c(C)cc1NC(=O)CSc1nnc(-c2ccco2)n1CC(C)C,,4.11 µM (active)
COc1ccc(-c2csc(C(O)c3cccc(Cl)c3)n2)cn1 (configuration not stated),-5.18% (inactive),
CCNC(=O)C1(C)CCCN1C(=O)c1ccc(N(C)C)cc1 (configuration not stated),5.84% (inactive),
CC(C)c1ccc(NC(=O)Cn2c3ncccc3c(=O)n2-c2ccccc2)cc1,-4.24% (inactive),
CC(=O)Nc1c(-c2ccc(C)cc2)nc2ccc(Cl)cn12,-4.17% (inactive),
CC1CCc2c(sc3nc4n(c(=O)c23)CCS4)C1 (configuration not stated),-10.8% (inactive),
Cc1cc(C)c2cc(CN(Cc3nnnn3Cc3ccc(F)cc3)C3CCCC3)c(=O)[nH]c2c1,-1.44% (inactive),
Cc1ccccc1NC(=O)c1cc(S(=O)(=O)Nc2cccc(C(=O)O)c2)ccc1Cl,28% (inactive),
CCCC1=Nc2cc(C(=O)NCCN3CCCC3)ccc2Sc2ccccc21,-2.03% (inactive),
O=C(Cn1c(=O)nc(-c2ccccc2)c2cc(Cl)ccc21)NCc1ccc(Cl)cc1,15.8% (inactive),
O=C(CCNS(=O)(=O)c1ccc(Br)cc1)NCC1CCCO1 (configuration not stated),-30.8% (inactive),
Cc1ccc(-c2cnc(C(O)c3cccc(C)c3C)[nH]2)cc1 (configuration not stated),0.531% (inactive),
O=C(NCc1ccncc1)NC12CC3CC(CC(C3)C1)C2,0% (inactive),
C=CCOC(=O)c1ccccc1C(=O)OCC=C,28.4% (inactive),
COc1ccccc1-n1c(-c2ccc(C)cc2)cn2c3c(=O)n(C)c(=O)n(C)c3nc12,27.5% (inactive),
COc1ccccc1CC1(C)C(=O)Nc2ccc(OC(F)(F)F)cc21 (configuration not stated),22.6% (inactive),

SMILES,"activity change, negative = cytotoxicity",Potency
Cc1c(CN2CC[C@@H](N3CCN(c4ccccn4)CC3)[C@H](O)C2)[nH]c2ccc(F)cc12,19.3% (inactive),
C[C@H]1COc2cc(N3CCSCC3)ccc2S(=O)(=O)N1,3.82% (inactive),
CC1(C(=O)O)CCCN(C(=O)/C=C/c2ccccc2)C1 (configuration not stated),3.16% (inactive),
CC(C)Oc1ccc(CCc2nnc(SCC(=O)O)n2-c2ccccc2)cc1,13.3% (inactive),
COc1ccc2c(CN3CCN(S(=O)(=O)c4cccs4)CC3)cc(=O)oc2c1,,13 µM (active)
COC(=O)c1c(C)[nH]c(C(=O)NCCc2ccc(S(N)(=O)=O)cc2)c1C,4.06% (inactive),
Cc1[nH]n(-c2cccc(Cl)c2)c(=O)c1/C=N/n1c(C)nc2ccccc2c1=O,,7.31 µM (active)
COc1cc(CCN=Cc2ccccc2O)c([N+](=O)[O-])cc1OC,-0.961% (inactive),
COC(=O)c1c(C)[nH]c(C(=O)/C=C/c2ccc(Cl)cc2)c1C,,14.6 µM (active)
O=C(COC(=O)c1ccccc1O)NCc1ccco1,27.6% (inactive),
O=C(Nc1ccccc1F)c1ccc(Cn2cc(Br)cn2)cc1,0.173% (inactive),
Cc1ccc(F)c(S(=O)(=O)NC(=O)C2(C)CCN2C(=O)CCc2cccs2)c1 (configuration not stated),2.1% (inactive),
CN(Cc1ccccc1)c1ccc(/C=C/c2ccnc3ccccc23)cc1,-10.1% (inactive),
Cc1cccc2cc(CN(Cc3cccs3)C(=S)NCc3ccco3)c(=O)[nH]c12,,3.66 µM (active)
C[C@H]1CCC(=O)N([C@H](CSc2ccccc2)Cc2ccccc2)CC1,-9.51% (inactive),
COC(=O)[C@@]1(Cc2ccc(OC)cc2)[C@H]2c3cc(C(=O)N4CCCC4)n(Cc4ccc(OC(F)(F)F)cc4)c3C[C@H]2CN1C(=O)c1ccccc1,,20.6 µM (active)
COc1cc(OC)c(NC(=O)N2CC3CCCN3c3ccccc32)cc1Cl (configuration not stated),-18% (inactive),
CC(=O)Nc1cccc(-c2cc3nc(NCc4cccnc4)n(C)c(=O)c3s2)c1,2.7% (inactive),
CCOC(=O)c1c(NC(=O)c2cc(-c3ccc(Cl)cc3)on2)sc2c1CCCC2,6.22% (inactive),
CN(c1ccccc1)S(=O)(=O)c1ccc(NC(=O)COc2ccccc2)cc1,-39.9% (inactive),
COc1ccccc1-c1nnc2n1N=C(c1ccc(OC(F)F)c(OCC3CC3)c1)CS2,-13% (inactive),
COc1cccc(CNc2nc3cc(-c4csc5ccccc45)sc3c(=O)n2C)c1,1.56% (inactive),
COC(=O)C[C@@H]1C=C[C@@H](NC(=O)c2ccc3c(c2)OCO3)[C@@H](CO)O1,2.17% (inactive),
CCOc1ccccc1N(CC)C(=O)c1cc2ccc3cccnc3c2[nH]1,-16.2% (inactive),
COc1ccc(C)cc1NC(=O)COCc1cc(-c2cccs2)on1,-7.37% (inactive),

SMILES,"activity change, negative = cytotoxicity",Potency
C=CCn1c(SCC(=O)NC(=O)Cc2ccccc2)nc2ccccc2c1=O,0% (inactive),
COc1ccc(C)cc1S(=O)(=O)NC1CCCCC1,0.661% (inactive),
Cc1ccc(SCC(=O)Nc2ccc3c(c2)OCCO3)cc1,-14.8% (inactive),
O=c1oc(/C=C/c2ccccc2)nc2ccccc12,-11.6% (inactive),
COc1ccc(-c2noc(CSc3nc(C)cc(=O)[nH]3)n2)cc1OC,0% (inactive),
O=c1c(=O)n(Cc2c(F)cccc2Cl)ccn1Cc1ccccc1,10.3% (inactive),
Cc1ccc(S(=O)(=O)c2c(N)n(C)c3nc4ccccc4nc23)cc1,-1.9% (inactive),
S=C(NCC1CCCO1)N1CCN(c2ccc(Cl)c(Cl)c2)CC1 (configuration not stated),,7.31 µM (active)
CC1Cc2[nH][nH]c(=O)c2C(C2CCCC2)O1 (configuration not stated),24.7% (inactive),
CN1OC[C@@H]2CN(C(=O)C(C)(C)C)[C@H](c3ccc(-n4ccnc4)cc3)C[C@@H]21,0% (inactive),
Cc1ccc(S(=O)(=O)N2CCOCC2)cc1C(=O)NCc1ccc(F)cc1,0.614% (inactive),
COc1ccc(S(=O)(=O)N2CCC(C(=O)N3CCCC3)CC2)cc1C,-33% (inactive),
Cc1cc(Cl)ccc1NC(=O)Cc1ccc(NC(=O)N2CCCCc3ccccc32)cc1,5.96% (inactive),
COCCNc1nc(-n2nc(C)cc2C)nc2sc3c(c12)CCCC3,,9.2 µM (active)
COC(=O)c1cc2occc2n1Cc1nc(-c2ccc(C)cc2)oc1C,-14.7% (inactive),
O=C1c2cccc(OCC(=O)N3N=C(c4cccs4)CC3c3ccc(F)cc3)c2CCN1Cc1ccccc1 (configuration not stated),,1.64 µM (active)
O=C1c2ccccc2C(=O)c2c1cccc2N1CCN(Cc2ccccc2)CC1,,18.4 µM (active)
CN(C)C(=S)N=c1ssc(=S)n1Cc1ccco1,,4.11 µM (active)
Cc1nc(-c2ccc(F)cc2)c(CC(=O)Nc2cccc(S(=O)(=O)N3CCOCC3)c2)s1,-8.88% (inactive),
Cc1ccc(NC(=O)Nc2nnc(-c3ccncc3)s2)cc1,-5.82% (inactive),
Cc1ccc(Cl)cc1-n1ncc2c(N3CCC(C(N)=O)CC3)ncnc21,0% (inactive),
COc1ccccc1OCCOc1ccc(/C=N/n2cnnc2)cc1,13.5% (inactive),
COc1ccc(CNC(=O)Cc2ccc(-c3ccccc3)cc2)cc1OC,,7.31 µM (active)
CC(C)(C)C(=O)CSc1nc2ccccc2o1,-5.46% (inactive),
C/C(=N\NC(=O)CSc1nc2ccccc2c(=O)n1-c1ccccc1C)c1cccs1,,2.31 µM (active)

SMILES,"activity change, negative = cytotoxicity",Potency
CCc1nc2c(OCCOc3ccc(F)cc3)cccn2c1N(C)C(=O)c1ccccc1F,-15.3% (inactive),
COc1cc(OC)cc(C(=O)Nc2cc3nn(-c4ccccc4)nc3cc2Cl)c1,-16.8% (inactive),
CCCCCc1c(C)nc(N2CCN(Cc3ccc4c(c3)OCO4)CC2)[nH]c1=O,8.37% (inactive),
COc1cc(OC)cc(C(=O)N[C@H](C(=O)OCC(=O)NC(C)c2ccccc2)C(C)C)c1 (some centres not stated),,23.1 µM (active)
Cc1ccc(S(=O)(=O)/N=C(/Nc2ccccn2)c2ccc(Cl)cc2)cc1,-13.7% (inactive),
COc1cc(OC)cc(C(=O)NC(C(=O)N2CCC2)C(C)C)c1 (configuration not stated),-1.52% (inactive),
COc1cccc(N2CCN(C(=O)CCCCCn3c(=O)[nH]c4ccccc4c3=O)CC2)c1,1.41% (inactive),
N#CCC(=O)N/N=C/c1cn(Cc2ccc3ccccc3c2)c2ccccc12,-0.985% (inactive),
CCOc1ccc(-c2cc3nc(C4CCN(C(=O)OC(C)(C)C)CC4)c(C(=O)Nc4cccc(CC)c4)cn3n2)cc1,11.3% (inactive),
CC(C)(C)c1ccc(S(=O)(=O)NC(=O)C2(C)CCN2C(=O)CC2CC2)cc1 (configuration not stated),3.48% (inactive),
O=C(CNC(=O)c1cc2c(s1)CCC2)Nc1ccccc1Br,,18.4 µM (active)
CCC(O)CNc1nc(-n2nc(C)cc2C)nc2sc3c(c12)CC(C)(C)OC3 (configuration not stated),,2.59 µM (active)
Cc1ccc(OCCOc2cccc(/C=N/NC(N)=O)c2)cc1,1.37% (inactive),
Cc1cccc(-c2cnc(C(O)c3cc(C)cc(C)c3)[nH]2)c1 (configuration not stated),-1.95% (inactive),
CCc1ccc(-c2cc(C(=O)NCc3ccco3)c3ccccc3n2)s1,1.92% (inactive),
COc1cccc(C(=O)Nc2ccc(N3CCCC3)cc2)c1,,5.8 µM (active)
Clc1ccccc1CSc1nnc(-c2ccco2)c(-c2ccco2)n1,,20.6 µM (active)
CCc1nc2c(OCc3ccc(C(=O)OC)cc3)cccn2c1N(C)C(=O)C(C)C,0.64% (inactive),
Cn1ncc(Br)c1C(=O)NCc1cccs1,-7.92% (inactive),
CCCCn1c(CNC(=O)C23CC4CC(CC(C4)C2)C3)nnc1SCC(=O)Nc1ccc(C)cc1,-26.2% (inactive),
COc1ccc(Sc2ccc(NC(=O)c3cccc(Cl)c3)cc2C#N)cc1,2.24% (inactive),
CC(=O)Nc1ccc(-c2ccnc3c2CC(C(=O)NC(C)C)O3)cc1 (configuration not stated),-3.89% (inactive),
